ALOX15B inhib: blocks human 15-lipoxygenase 2 activity | purified 15hLO-2, xylenol orange hydroperoxide absorbance | Potency, µM (highest dose often 57.1 µM), for inactives: at the top dose activity change, negative = inhibition, most hits filed as inhibitors | hit rate 0.56% among 110,000 | AID 881; further: nearly all actives have a fitted effect of over 60% in size
Target sequence (O15296 whole entry, looked up): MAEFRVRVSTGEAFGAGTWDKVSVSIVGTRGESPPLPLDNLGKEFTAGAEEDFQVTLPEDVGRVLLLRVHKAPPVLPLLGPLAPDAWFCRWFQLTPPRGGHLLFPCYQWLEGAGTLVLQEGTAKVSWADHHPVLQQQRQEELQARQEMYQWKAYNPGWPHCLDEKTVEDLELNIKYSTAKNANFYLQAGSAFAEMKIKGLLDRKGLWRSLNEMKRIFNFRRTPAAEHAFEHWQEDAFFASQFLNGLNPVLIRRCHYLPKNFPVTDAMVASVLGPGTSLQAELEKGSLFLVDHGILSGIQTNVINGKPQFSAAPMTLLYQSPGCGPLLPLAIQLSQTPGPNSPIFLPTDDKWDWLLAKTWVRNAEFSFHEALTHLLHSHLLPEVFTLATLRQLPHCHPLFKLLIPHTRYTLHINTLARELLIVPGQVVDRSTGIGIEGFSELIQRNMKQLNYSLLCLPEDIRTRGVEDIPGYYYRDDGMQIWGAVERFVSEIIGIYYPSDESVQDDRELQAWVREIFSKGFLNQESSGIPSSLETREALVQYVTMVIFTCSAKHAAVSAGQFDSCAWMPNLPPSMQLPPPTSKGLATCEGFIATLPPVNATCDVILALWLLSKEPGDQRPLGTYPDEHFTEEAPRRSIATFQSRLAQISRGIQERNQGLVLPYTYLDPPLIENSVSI
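Enzyme 50 nM, AA 45 uM, 25 mM Hepes pH 7.5 + 0.01% Triton X-100; cpd preinc 15 min RT, rxn 90 min RT; stop/detect with 200 uM XO + 300 uM Fe(II) in 50 mM H2SO4, 30 min; A573/A405.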
ALOX15 inhib: blocks human 15-lipoxygenase activity | P16050 | hit rate 1.4% among 74,000 | Potency, µM (series often up to 57.1 µM), for the others: top-dose activity change, negative = inhibition, hits mostly inhibitors | AID 887 | purified 15hLO-1, xylenol orange hydroperoxide absorbance; further: nearly all actives have a fitted effect of over 55% in size
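Quantitative HTS in 25 mM Hepes pH 7.5 containing 0.01% Triton X-100: human 15hLO-1 at 40 nM, arachidonic acid at 50 uM, 6 min turnover. Product quantified via ferrous oxidation/xylenol orange, 573:405 nm absorbance ratio.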
* marks the source's active call; other numbers are inactive results; ? = inconclusive; · = no result shown; ! = a repeat was not active; [ ] = another dose, or the depositor's remark. This is one part of a sample in which hits are shown more often than they occur. The call rests on the fitted dose curve; in most records, active means well fitted inhibition curve with a large enough effect; inconclusive means small, poorly fitted or top-dose-only effect; inactive means no such curve, though single readings can be large or run the other way. On the % scale 0 is the no-effect control and ±100 the full control effect; potency means the concentration at half of the fitted maximal effect.

SMILES	ALOX15B inhib	ALOX15 inhib
O=C(c1cc(-c2cccs2)on1)N1CCc2ccccc2C1	·	-9%
c1ccc2sc(SN3CCOCC3)nc2c1	20µM*	2µM*
CCc1cc(-c2[nH]ncc2-c2ccc3c(c2)OCO3)c(O)cc1O	14%	25µM*
N#Cc1c(-c2ccccc2)cc(C2CC2)nc1SCC(=O)c1cccs1	-6%	·
COc1ccc2[nH]c(=O)c(CN(Cc3nnnn3Cc3ccco3)C3CCCCC3)cc2c1	?	6.3µM*
CNC(=O)Oc1ccc2c(c1)C1(C)CCN(C)C1N2C (configuration not stated)	3%	-11%[25.6 µM]
N#Cc1ccc(OCc2nnc(SCC(=O)N3CCCc4ccccc43)n2-c2ccccc2)cc1	-6%	2.5µM*
CCOC(=O)C1=C(O)c2ccccc2C(=O)/C1=C\c1ccc(CC)cc1	10µM*	·
O=C(N/N=C/c1ccc(O)cc1O)c1cc(-c2ccccc2)n[nH]1	·	-7%
CNc1nc(-c2cccnc2)nc2ccccc12	-5%	-25%
CN(C)C1C(=O)C(C(N)=O)C(=O)C2(O)C(=O)C3C(=O)c4c(O)ccc(Cl)c4C(O)C3CC12 (configuration not stated)	-1%[0.0915 µM]	·
O=[N+]([O-])c1cccc(C(F)(F)F)c1	2%	4%
Cc1ccc(S(=O)(=O)Nc2nc3ccccc3nc2N2CCN(c3ccccc3F)CC2)cc1	-8%	·
Cc1ccc(C)c(/C(=N\N=C(N)N)C2CC2)c1	8%[11.4 µM]	23%[11.4 µM]
COc1ccc(NC(=O)c2cccs2)cc1OC	-7%	5%
O=C(OCc1nnc(-c2ccc(Cl)cc2)o1)c1ccncc1	-10%	4%
Oc1cc(O)c2c(c1)O[C@H](c1ccc(O)c(O)c1)[C@@H](O)[C@@H]2c1c(O)cc(O)c2c1O[C@@H](c1ccc(O)c(O)c1)[C@H](O)C2	-18%[11.4 µM]	?
O=C(c1cccc(F)c1)N1CCC2(CCCN(C(c3ccccc3)c3ccccc3)C2)CC1	-2%	-16%
COc1cc([C@H](O)CO)ccc1O	-4%	-3%
CCOC(=O)C1CCCc2c1[nH]c1c(C(N)=O)cccc21 (configuration not stated)	0%	·
CCCn1c(-c2ccc(F)cc2)nc2c(NC3CCN(Cc4ccccc4)CC3)nc(C)nc21	55%	20µM*
CCOC(=O)c1ccc(N2CSC3=C(C#N)C(c4ccc(OC)cc4OC)CC(=O)N3C2)cc1 (configuration not stated)	-13%	?
O=c1c(-c2ccc(F)cc2)nc2cnc(Oc3ccccc3)nc2n1C[C@H]1CCCO1	-5%	1%
O=C(Nc1cccc(Oc2ccc3c(c2)C(=O)NC3=O)c1)c1ccco1	-10%[11.4 µM]	16µM*
O=C1OCc2cccc3cccc1c23	-13%	7%
SMILES	ALOX15B inhib	ALOX15 inhib
N[C@H](C(=O)O)[C@H](N)C(=O)O	-2%[11.4 µM]	2%[11.4 µM]
c1ccc(Oc2nc(NC3CCCCC3)c3[nH]cnc3n2)cc1	65%[0.0915 µM]	·
CCCC(=O)NCCc1c2n(c3ccc(OC)cc13)Cc1ccccc1-2	-12%	-25%
CC(C)c1ccc(O)c(NC(=O)c2ncn[nH]2)c1	-17%	·
COCCN(CCOC)c1nc(C)nc2c1nc(-c1ccccc1)n2CCN(C)C	29%	25µM*
CC1CCC2C(C)(C)C3CC12CC[C@]3(C)O (some centres not stated)	1%	?
COc1cc2c(cc1OC)-c1cc3nc4ccccc4nc3n1C(C)(C)C2	25µM*	13µM*
COCCNc1ccnc(-c2ccccc2C)n1	?	13µM*
O=C(CSc1nnc(-c2ccccc2)o1)c1nnc(-c2ccccc2)o1	-27%	20µM*
Cc1ccc(C)c(S(=O)(=O)C(C#N)c2nc3ccccc3nc2N2CCOCC2)c1 (configuration not stated)	-11%	-15%
CC1=C(C(=O)Nc2ccccc2)C(c2ccco2)C(C#N)=C(SCC(=O)OC(C)C)N1 (configuration not stated)	-5%	-23%
CN(C)CN1C(=O)S/C(=C2/C(=O)N(CN(C)C)c3ccccc32)C1=O	-5%[11.4 µM]	11%[11.4 µM]
O=C(/C=C\c1ccccc1)c1ccccc1O	·	9%[11.4 µM]
CCN(CC)[C@@H](C)CN1c2ccccc2Sc2ccccc21	13µM*	13µM*
CN(C)Cc1ccccc1-c1cc(-n2ccnc2)ncn1	23%	13µM*
Cc1c(C(=O)O)c2cc(O)ccc2n1-c1ccccc1	-10%	1%
Cc1cc(C(=O)CSCCCn2c(=O)[nH]c3ccccc32)c(C)n1C	?	32µM*
COc1ccc(Oc2ncc3ncc(=O)n(Cc4cccc(OC)c4)c3n2)cc1	-12%	1%
CN(C)C(=O)c1ccc(-c2cc(-n3ccnc3)ncn2)cc1	-23%	25µM*
O=C(O)c1cccc(SSc2cccc(C(=O)O)c2)c1	10%[11.4 µM]	2%[11.4 µM]
O=C(NC1CCCCCCC1)NC1CCCCC1	-24%	·
CN(C)S(=O)(=O)c1cccc(-c2nnc(SCc3cc(Cl)cc4c3OCOC4)n2N)c1	-22%	13µM*
CNc1ncnc2c1ncn2[C@@H]1O[C@@H](CO)[C@H](O)[C@@H]1O	2%	5%
CC/C=C\C/C=C\C/C=C\CCCCCCCC(=O)O	14µM*!	0.13µM*
C/C(=N\O)c1cccc[n+]1Cc1ccccc1	-1%[11.4 µM]	2%[11.4 µM]
SMILES	ALOX15B inhib	ALOX15 inhib
Cc1cnc(CNc2ccnc(-c3c(C)noc3C)n2)cn1	0%	-19%
C=CCn1c(SCC(=O)c2ccc(O)c(O)c2)nnc1-c1ccccc1OC	-22%	?
CCCC(=O)Nc1sc2c(c1C#N)CCCC2	-8%	·
NC(=O)SCC(=O)Nc1cccc(Cl)c1	?	-4%
NCCOB(c1ccccc1)c1ccccc1	20µM*	0.63µM*
CC(=O)C1=C(C)NC(SCc2cccc([N+](=O)[O-])c2)=C(C#N)C1c1ccco1 (configuration not stated)	-10%	·
CSc1nc(-c2ccco2)nn1S(=O)(=O)c1ccccc1	-2%	-13%
O=C(Cn1cc2c(n1)CCCCC2)N1CCCCC1	·	3%
CCC(c1nnnn1Cc1ccco1)N(Cc1cc2cc(C)cc(C)c2[nH]c1=O)CC1CCCO1 (configuration not stated)	3%	10µM*
CCN(CC)CCCn1c(-c2ccccc2)nc2c(N(CCOC)CCOC)nc(C)nc21	9%	1%
COc1ccccc1-c1cc(-c2ccccc2)nc(SC(C(N)=O)c2ccccc2)c1C#N (configuration not stated)	16µM*	·
COc1ccc(CNc2cc(-c3ccccc3Cl)ncn2)c(OC)c1	-4%	-1%
CCCn1c(C)nc2c(N(CCN(CC)CC)CCN(CC)CC)nc(C)nc21	23%	5%
Cc1ccc(CNC2=NCCCCC2)n1C	0%	20µM*
O=C(CSc1ccccc1Cl)c1ccco1	-7%	-23%
Cc1cc(O)c(-c2cc(O)c(C)cc2O)cc1O	?	1.6µM*

Screens deposited in PubChem by National Center for Advancing Translational Sciences (NCATS).
